Assay results taken from PubChem BioAssay (EPA / NIEHS).
Calls of active or inactive are those of the source. Rule for the calls: active = hit-call score of the fitted dose curve at least 0.9, where 1 is the maximum; inactive = score below 0.9.

Legend:
Details in all cases: primary human HUVEC with PBMC; actives raise or lower the signal
[1] = read-out: Interleukin-1 alpha (IL1a), IL1A (gene 3552); assay: BSK_LPS_IL1a: BioMAP Diversity Plus: LPS Assay for Interleukin-1 alpha (IL1a) Biomarker Activity (AID 2283080)
How it was run: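 Human umbilical vein endothelial cells co-cultured with PBMC and stimulated with LPS; IL-1a measured by ELISA 24 h after dosing. Bidirectional fitting against DMSO; cytotoxicity checked by SRB staining in parallel cultures.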

[2] = read-out: Monocyte Chemoattractant Protein-1 (MCP1), CCL2 (gene 6347); assay: BSK_LPS_MCP1: BioMAP Diversity Plus: LPS Assay for Monocyte Chemoattractant Protein-1 (MCP1) Biomarker Activity (AID 2283081)
How it was run: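 Human umbilical vein endothelial cells co-cultured with PBMC, LPS-stimulated; secreted MCP-1 measured by ELISA 24 h after compound addition. Bidirectional curve fitting against DMSO baseline; SRB total-protein staining in parallel cultures for cytotoxicity.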

[3] = read-out: Macrophage colony-stimulating factor (MCSF), CSF1 (gene 1435); assay: BSK_LPS_MCSF: BioMAP Diversity Plus: LPS Assay for Macrophage colony-stimulating factor (MCSF) Biomarker Activity (AID 2283083)
How it was run: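 HUVEC–PBMC co-culture, M-CSF measured by ELISA 24 h after chemical dosing. Fitted in both directions relative to DMSO as negative control; overt cytotoxicity assessed by SRB total-protein staining in parallel cultures.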

[4] = read-out: Tissue Factor, F3 (gene 2152); assay: BSK_LPS_TissueFactor: BioMAP Diversity Plus: LPS Assay for Tissue Factor Biomarker Activity (AID 2283084)
How it was run: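 Human umbilical vein endothelial cells co-cultured with PBMC were dosed with compound. Cell-surface CD142 was measured by ELISA 24 h later. Activity was fitted bidirectionally against DMSO, with SRB total-protein staining in parallel cultures for cytotoxicity.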

[5] = read-out: Tumor necrosis factor (Homo sapiens) (UniProt P01375); assay: BSK_LPS_TNFa: BioMAP Diversity Plus: LPS Assay for Tumour Necrosis Factor alpha (TNFa) Biomarker Activity (AID 2283085)
How it was run: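 TNFa was quantified by ELISA in LPS-activated co-cultures of human endothelial cells and PBMC, 24 h post-dosing. Both increases and decreases versus DMSO were fitted.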

[6] = read-out: Vascular cell adhesion molecule 1 (VCAM1), VCAM1 (gene 7412); assay: BSK_LPS_VCAM1: BioMAP Diversity Plus: LPS Assay for Vascular cell adhesion molecule 1 (VCAM1) Biomarker Activity (AID 2283086)
How it was run: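 VCAM-1 quantified by ELISA in an LPS-activated co-culture of human endothelial cells and peripheral blood mononuclear cells, read 24 h post-treatment. Fitted in both directions versus DMSO; parallel SRB staining flags overt cytotoxicity.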

CD38, CD38 (gene 952) = assay: BSK_SAg_CD38: BioMAP Diversity Plus: SAg Assay for CD38 Biomarker Activity (AID 2283087)
How it was run: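 CD38 quantified by ELISA (fluorescence) in a superantigen-activated endothelial cell–PBMC co-culture at 24 h post-dose. Activity fitted in both directions relative to DMSO; parallel SRB and Alamar Blue cytotoxicity read-outs.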

CD40, CD40 (gene 958) = assay: BSK_SAg_CD40: BioMAP Diversity Plus: SAg Assay for CD40 Biomarker Activity (AID 2283088)
How it was run: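 HUVEC plus PBMC co-culture, superantigen-activated, with CD40 read by ELISA 24 h after dosing. Curves fitted in both directions against DMSO. Overt cytotoxicity checked by parallel SRB total-protein staining.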

CD69, CD69 (gene 969) = assay: BSK_SAg_CD69: BioMAP Diversity Plus: SAg Assay for CD69 Biomarker Activity (AID 2283089);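 for AC50: cell surface CD69 protein quantified by ELISA with fluorescence detection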
How it was run: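 HUVEC co-cultured with PBMC were dosed with chemical, and CD69 was measured by ELISA with fluorescence read-out 24 h later. Bidirectional curve fitting used DMSO as negative control and activity baseline.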

Measured: AC50

Chain of Tumor necrosis factor (Homo sapiens) (P01375 whole entry, looked up): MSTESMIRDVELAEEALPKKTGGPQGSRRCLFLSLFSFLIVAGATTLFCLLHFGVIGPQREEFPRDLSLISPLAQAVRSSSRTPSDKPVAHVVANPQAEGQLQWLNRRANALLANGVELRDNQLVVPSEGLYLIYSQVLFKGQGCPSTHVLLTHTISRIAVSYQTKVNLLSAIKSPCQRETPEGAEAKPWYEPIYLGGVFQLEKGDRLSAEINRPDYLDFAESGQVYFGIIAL

CC(=O)Nc1ccc(N=Nc2cc(C)ccc2O)cc1
active: [6] 5.06 µM | CD38, CD38 (gene 952) 7.17 µM | CD69, CD69 (gene 969) 5.73 µM
inactive: all other assays above

FC(F)(Br)C(F)(F)C(F)(F)C(F)(F)C(F)(F)C(F)(F)Br
inactive: all assays above

FC(F)(F)C(F)(F)C(F)(F)C(F)(F)C(F)(F)C(F)(F)C(F)(F)C(F)(F)F
inactive: all assays above

O=C(CC(=O)C(F)(F)C(F)(F)F)C(F)(F)F
inactive: all assays above

Nc1ccc([N+](=O)[O-])cc1O
inactive: all assays above

O=P(O)(O)OCCC(F)(F)C(F)(F)C(F)(F)C(F)(F)C(F)(F)C(F)(F)F
inactive: all assays above

FC(F)(F)C(F)(F)C(F)(F)C(F)(F)C(F)(F)C(F)(F)CCS
inactive: all assays above

CCN(CC)c1ccc2c(C)cc(=O)oc2c1
inactive: all assays above

FC(F)(F)C(F)(F)C(F)(F)C(F)(F)C(F)(F)C(F)(F)C(F)(F)Br
inactive: all assays above

Cc1ccc(S(=O)(=O)OCC(F)(F)C(F)(F)C(F)(F)C(F)(F)C(F)(F)C(F)F)cc1
inactive: all assays above

FC(F)(F)C(F)(F)C(F)(F)N(C(F)(F)C(F)(F)C(F)(F)F)C(F)(F)C(F)(F)C(F)(F)F
inactive: all assays above
